Z-score data for 29 compounds are collected here from PubChem BioAssay AID488969 (Vanderbilt High Throughput Screening Facility, 2010).

Whole data set: some 110,000 compounds, median “z-score” near -0.1, cut for the highest 2% near 2. Shown is part of a subset that was picked to be rich in the highest values. The source made the active and inactive calls.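 The calls were made as follows: active = z-score in the third read window above 3 or below -3; inactive = the rest.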

The target in this assay is Metabotropic glutamate receptor 8 (Rattus norvegicus) (UniProt P70579). Description: rat mGluR8 modulators via GIRK flux, primary screen, cell-based, thallium flux, HTS (AID 488969). The conditions noted are these: HEK293 rat mGluR8, GIRK (G protein-gated inwardly rectifying potassium channel) thallium flux, FluoZin2; at 10 µM; stronger effect = higher value; submaximal glutamate (EC20) added with thallium.
Chain of Metabotropic glutamate receptor 8 (Rattus norvegicus) (P70579 whole entry, looked up): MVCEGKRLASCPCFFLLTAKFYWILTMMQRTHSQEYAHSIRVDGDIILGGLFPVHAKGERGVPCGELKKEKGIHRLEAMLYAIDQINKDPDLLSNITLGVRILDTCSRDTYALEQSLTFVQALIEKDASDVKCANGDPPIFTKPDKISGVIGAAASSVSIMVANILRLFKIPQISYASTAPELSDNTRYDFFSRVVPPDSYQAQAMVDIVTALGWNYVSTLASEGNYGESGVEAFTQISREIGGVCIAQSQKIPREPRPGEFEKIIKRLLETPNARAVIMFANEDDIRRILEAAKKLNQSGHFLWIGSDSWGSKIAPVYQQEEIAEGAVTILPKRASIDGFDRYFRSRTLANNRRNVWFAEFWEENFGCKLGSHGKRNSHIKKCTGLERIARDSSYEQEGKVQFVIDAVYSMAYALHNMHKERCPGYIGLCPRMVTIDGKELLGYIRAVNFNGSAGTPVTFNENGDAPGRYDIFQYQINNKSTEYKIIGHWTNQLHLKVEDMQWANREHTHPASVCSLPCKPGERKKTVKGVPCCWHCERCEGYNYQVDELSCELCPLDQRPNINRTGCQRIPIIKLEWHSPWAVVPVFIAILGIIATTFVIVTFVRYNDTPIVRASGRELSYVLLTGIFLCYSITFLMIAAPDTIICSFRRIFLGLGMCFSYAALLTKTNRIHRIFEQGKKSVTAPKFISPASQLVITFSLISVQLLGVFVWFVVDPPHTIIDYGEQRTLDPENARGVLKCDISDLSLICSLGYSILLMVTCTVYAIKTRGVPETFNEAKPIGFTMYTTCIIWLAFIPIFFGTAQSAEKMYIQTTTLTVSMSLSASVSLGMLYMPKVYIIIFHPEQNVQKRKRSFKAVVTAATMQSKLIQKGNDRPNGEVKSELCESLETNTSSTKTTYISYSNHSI
On to `S=c1[nH]nc(-c2ccc3ccccc3n2)n1-c1cc(Cl)cc(Cl)c1`, for which the z-score turned out to be 2.18. To `COc1cccc(/C=c2\s/c(=C/C(=O)c3ccc(C)cc3)[nH]c2=O)c1OC` belongs 1.51; to `O=C(/C=C/c1ccc(Cl)cc1Cl)NC(=S)Nc1ccc(CN2CCOCC2)cc1`, 0.0804; to `CC1CCCN(C(=O)CSCC(=O)Nc2nc(-c3cccs3)cs2)C1` (centres undefined), 0.503. In turn, `O=C1C=C(NCc2ccccc2)CCC1` registered a z-score of -0.0868. To `CC(=O)c1cccc(NC(=O)CN(c2cccc(F)c2)S(C)(=O)=O)c1` belongs -0.268; to `O=C(O)Cc1csc(Nc2cccc(Cl)c2)n1`, 0.819; to `O=C(Nc1cccc(-c2cc3ccccc3oc2=O)c1)c1ccc(Br)o1`, -0.101. To `O=C(CSC(=S)N1CCOCC1)Nc1nc(=O)c2ccccc2s1` belongs 0.0572. To `CC(=O)Nc1ccc(C(=O)OC2CCCCC2=O)cc1` (centres undefined) belongs 0.0145; to `CC(c1ccccc1)n1c(SCC(=O)N2CC(=O)Nc3ccccc32)nc2ccccc2c1=O` (centres undefined), 4.74 (active).

`NS(=O)(=O)c1ccc(NC(=O)COC(=O)CCC2CCCCC2)cc1` gave a z-score of -0.157. To `COc1cc(C=O)c(Br)cc1OC1CCCC1` belongs 2.09; to `COc1ccc(NC(=O)c2ccc3snnc3c2)cc1`, -0.112; to `FC(F)Oc1ccccc1NC(=S)Nc1cccc(Cl)c1Cl`, 3.76 (active). In the case of `Cc1ccc(OCC(=O)NNC(=O)c2cccnc2)cc1` it was 0.0457. Compound `Cc1oc(C(C)(C)C)cc1C(=O)Nc1cccc(C(=O)O)c1` gave a z-score of -2.4. Regarding `Cc1ccccc1C(=O)NNC(=O)C(=O)Nc1cccc(Cl)c1C`, the z-score was 6.02 (active). Turning to `COc1cccc(N2CC(C(=O)Nc3nnc(SCc4cccnc4)s3)CC2=O)c1` (centres undefined), the z-score was determined as 0.711. With `C/C(=N\NC(=O)COc1ccccc1F)c1cc2ccccc2o1`, the z-score was -0.0133. Regarding `Cc1ccc(C(=O)NC(=S)Nc2ccc(S(=O)(=O)N(C)c3ccccc3)cc2)cc1`, the z-score came to 0.95.

For `Cc1ccc(OCCN2CCN(CC(O)Cn3c4ccccc4c4ccccc43)CC2)cc1` (centres undefined), the z-score is 0.113. With `COc1ccc(OC)c(NC(=O)c2ccccc2NS(=O)(=O)c2cccc3cccnc23)c1`, the z-score stood at 0.685.

Turning to `COc1cc(OC)cc(C(=O)Nc2nc(-c3ccccc3)c(-c3ccccc3)o2)c1`, the z-score is 3.64 (active). Turning to `N=c1n(Cc2ccccc2)c2ccccc2n1CC(O)c1ccco1` (centres undefined), the z-score was 0.39. In the case of `Cc1ccc(NC(=O)C2CC(=O)OC23CCOC(C)(C)C3)cc1` (centres undefined) it was -0.427; in that of `COc1ccc(N2C(=O)/C(=C/c3cccnc3)NC2=S)cc1`, -0.439. To `O=C(CSc1nnc(Cc2cc(=O)[nH]c(=O)[nH]2)n1-c1ccccc1)NCC1CCCO1` (centres undefined) belongs 0.18; to `CCc1nc(N2CCN(S(=O)(=O)c3ccc(Br)cc3)CC2)c2c(C)c(C)sc2n1`, -0.0531.
